The panel holds about 83,000 compounds, 20% with a hit somewhere; the sample as a whole holds those more often.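 Method: cells in 96-well plates; compound added at one concentration; 48 h incubation; percent growth measured; values under 10 scored active.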 The source made the active and inactive calls.

The test system of the test is BT-549 breast. Nature of the test: NCI-60 one-dose screen, 48 h (100 = growth as untreated, 0 = no growth, -100 = all killed). The following applies: 10 µM unless noted.
Turning to `COc1cccc(-c2nn(-c3ccccc3)cc2-c2ccnc(NCCCN)c2)c1`, the growth is 68.6% (inactive). The result for `Cn1cnc2c1c(=O)n(CCC(=O)Nc1ccc(F)cc1)c(=O)n2C` reads 91.1% (inactive); that for `C=C(C)[C@@H]1CC[C@]2(C=O)CC[C@]3(C)[C@H](CC[C@@H]4[C@@]5(C)C/C(=C/c6cccnc6)C(=O)C(C)(C)[C@@H]5CC[C@]43C)[C@@H]12`, 75.6% (inactive); that for `CN(C)c1cccc2[nH]c(-c3[nH]ncc3Nc3ccnc(N)n3)nc12`, -31.5% (active). To `O=Cc1nc2ccccc2[nH]1` belongs 101% (inactive); to `COc1cc2nc(Cl)nc(Nc3cccc(C(=O)/C=C/c4ccc(Br)cc4)c3)c2cc1OC`, 79.7% (inactive). To `CC[C@H](CC[C@@H](C)[C@H]1CC[C@H]2[C@@H]3/C(=C/c4cccnc4)C(=O)C4=CC(=O)CC[C@]4(C)[C@H]3CC[C@]12C)C(C)C` belongs 91.3% (inactive).

Consider `C=C(C)[C@@H]1CC[C@]2(c3nnc(-c4ccncc4)o3)CC[C@]3(C)[C@H](CC[C@@H]4[C@@]5(C)CCC(=O)NC(C)(C)[C@@H]5CC[C@]43C)[C@@H]12`, for which the growth was 89.8% (inactive). The result for `COc1cc(NC(C)CN(CC(C)C)C(C)C)c2ncccc2c1` (stereo not drawn) reads 108% (inactive). The result for `Nc1c2c(nc3ccc(Cl)cc13)CC(c1ccccc1)CC2=O` (stereo not drawn) reads 39.8% (inactive); that for `COC(=O)[C@]12CC[C@@H](C)[C@H](C)[C@@H]1C1=CC[C@@H]3[C@@]4(C)C[C@@H](O)[C@H](O)[C@@](C)(CO)C4=CC[C@@]3(C)[C@]1(C)CC2`, -80.2% (active). The result for `CCC1C(=O)COC1=O` (stereo not drawn) reads 95.9% (inactive). For `C=C(C)[C@@H]1CC[C@]2(C)[C@H](CC=C3[C@@H]4CC(C)(C)CC[C@]4(C(=O)OC)CC[C@]32C)[C@@]1(C)CC/C(N)=N/O`, the growth is 63.7% (inactive).

As for `O=C(/C=C/c1cccc2ccccc12)Nc1ncc(Cc2ccccc2)s1`, the growth was 24.8% (inactive). The result for `N#Cc1c(-c2ccc(O)cc2)c2c(N)nn(-c3ccccc3)c2[nH]c1=O` reads 111% (inactive); that for `COc1ccc(-c2c(-c3nc4ccc(N5CCOCC5)cc4[nH]3)[nH]c(C)c2C(C)=O)cc1`, 64.9% (inactive). The result for `c1ccc(-c2nc(Nc3ccc(-c4nc5ccccc5[nH]4)cc3)nc(N3CCOCC3)n2)cc1` reads 33.7% (inactive); that for `Cc1cc2nc3c4cc(Cl)ccc4n(CCN(C)C)c3nc2cc1C`, 53.6% (inactive); that for `Cc1cc(N2CCOCC2)nc(N(CCCNc2ccnc3cc(Cl)ccc23)Cc2ccco2)n1`, 37.8% (inactive). Regarding `Cc1cc(N(CCNc2ccnc3cc(Cl)ccc23)Cc2ccco2)nc(Cl)n1`, the growth was -78% (active). As for `COc1ccc(/C=C/C(=O)NCCO)cc1`, the growth is 102% (inactive). To `O=C1NC(c2ccc(Cl)c(Cl)c2)=C/C1=C\c1ccccc1` belongs 86.2% (inactive). The result for `N#C/C(=C\c1ccc(-c2ccccc2)o1)c1nc(-c2ccco2)cs1` reads 94.6% (inactive); that for `C=C1C(=O)O[C@H]2[C@H]1CC/C(COC(=O)NCc1c[nH]c3ccccc13)=C\CC[C@@]1(C)O[C@@H]21`, 50.7% (inactive).

`Cn1cc(-c2csc(-c3cn(CCN)c4ccccc34)n2)c2cccnc21`: the growth is 59.6% (inactive). Turning to `C=C(C)[C@@H]1CC[C@]2(C)[C@H](CC[C@@H]3[C@H]4[C@H]5OC[C@@]4(CCC5(C)C)CC[C@]32C)[C@@]1(C)CCCN`, the growth is 93.8% (inactive).

As for `CC[C@]12C=CCN3CC[C@@]4(c5cc([C@H]6CCC(=O)N6)c(OC)cc5N(C)[C@H]4[C@@](O)(C(=O)OC)[C@@H]1OC(C)=O)[C@@H]32`, the growth was 113% [2.5 µM] (inactive).

`COc1cc2c(cc1-c1c(C)noc1C)ncc1nc(C3CCCCC3)n([C@@H](C)COC(F)F)c12`: the growth was 52.9% (inactive). The result for `COc1ccc(/C=C(\C#N)c2cc3ccccc3n2S(C)(=O)=O)cc1` reads 86% (inactive); that for `CCc1cccc(CC)c1NC(=O)c1sc2nc3c(cc2c1N)CCCC3`, 74.8% (inactive); that for `O=C1CCC/C=C\C[C@H]2C=C(Cl)C(=O)/C2=C/C[C@H](CCCCC(F)(F)F)OC(=O)CCC/C=C\C[C@H]2C=C(Cl)C(=O)/C2=C/C[C@H](CCCCC(F)(F)F)O1`, -43.8% [7.5 µM] (active). On to `COc1cc(-c2cc3ncccc3c3nc(N)c4cccnc4c23)cc(OC)c1OC`, for which the growth is 27.6% (inactive).

Consider `COC(=O)[C@]12CC[C@@H](C)[C@H](C)[C@@H]1C1=CC[C@@H]3[C@@]4(C)C[C@@H](OC(C)=O)[C@H](O)[C@@](C)(CO)[C@@H]4[C@H](O)C[C@@]3(C)[C@]1(C)CC2`, for which the growth is -81.5% (active).

Consider `Cc1ccc(N(CC(=O)Nc2ccc(S(=O)(=O)NC3CCN(C)CC3)cc2)S(=O)(=O)c2ccc(Cl)cc2)cc1`, for which the growth is 86.6% (inactive). The result for `N#CC1=C(N)Oc2ccc3ccccc3c2C1c1ccccc1` (stereo not drawn) reads 19.8% (inactive); that for `COc1ccc(C(=O)/C=C/c2cc(-c3cc(OC)c(OC)c(OC)c3)n[nH]2)cc1OC`, -51.6% (active); that for `Cn1c(/C(C#N)=C/c2ccc3ccccc3c2)cc2ccccc21`, -16.6% (active). Turning to `CCN(CC)c1ccc(/C=C/c2cc(C)c3ccccc3n2)cc1`, the growth is 93.2% (inactive).

For the origin of these results see PubChem BioAssay (NCI).
